Compounds with a hit are over-represented: about 0.3% of the library has one in this group of screens.
NPYLR7 agonist: mosquito NPYLR7 agonism; HEK293T NPYLR7/Galpha15, GCaMP6s calcium fluorescence; AID 1259423; actives 0.15% (n = 270,000); activation, % at 10 µM; in the data active = activation above about 40%
hcGAS lum: inhibitors of human cGAS; Q8N884; actives 0.081% (n = 290,000); recombinant h-cGAS, ATP depletion, Kinase-Glo luminescence; inhibition, % at 12.5 µM
mcGAS lum: blocks mouse cGAS activity | recombinant cGAS, Kinase-Glo ATP depletion luminescence | inhibition, % at 12.5 µM | AID 1259399 | actives 0.15% (n = 160,000) | Q8C6L5
Target sequence (Q8C6L5 whole entry, looked up): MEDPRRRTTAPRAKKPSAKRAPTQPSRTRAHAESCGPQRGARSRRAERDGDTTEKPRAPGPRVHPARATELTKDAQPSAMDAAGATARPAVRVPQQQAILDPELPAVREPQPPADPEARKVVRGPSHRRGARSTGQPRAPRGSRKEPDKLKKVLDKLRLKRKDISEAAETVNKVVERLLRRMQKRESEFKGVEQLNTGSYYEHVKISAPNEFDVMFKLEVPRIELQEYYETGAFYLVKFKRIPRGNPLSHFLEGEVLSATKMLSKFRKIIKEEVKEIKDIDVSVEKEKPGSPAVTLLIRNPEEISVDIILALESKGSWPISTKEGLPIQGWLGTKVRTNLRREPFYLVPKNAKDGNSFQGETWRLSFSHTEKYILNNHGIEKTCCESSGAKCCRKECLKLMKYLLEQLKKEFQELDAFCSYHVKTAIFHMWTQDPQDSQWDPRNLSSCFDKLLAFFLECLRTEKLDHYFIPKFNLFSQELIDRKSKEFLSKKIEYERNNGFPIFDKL
A number is an active result; - = inactive; . = no result shown; + = active, no number; ! = not confirmed by another sample. Cut-off read from the data, not from the text of the source, unless noted: active = inhibition above about 40%; inactive = the rest.

SMILES	NPYLR7 agonist	hcGAS lum	mcGAS lum
O=C(CNCc1ccco1)N1CC(=O)N(c2cccc(Cl)c2)C1	-	-	.
O=C(/C=C/c1ccccc1)c1ccc(O)cc1O	-	-	85.0
O=C1c2ccccc2C(=O)C1c1nccc2ccccc12	-	-	.
COc1cc2c(cc1OC)CN(C1CCCN(C(=O)/C=C/c3ccco3)C1)CC2 (configuration not stated)	-	-	.
O=C1CCc2cc(C(=O)Cn3nc(C(=O)O)c4ccccc4c3=O)ccc2N1	-	-	.
Cc1ccc(N2C(=O)CC(N3CCN(C4CC(=O)N(c5ccc(C)cc5C)C4=O)CC3)C2=O)c(C)c1 (configuration not stated)	-	-	-
CCC(=O)C(C#N)c1nnc(-c2ccccc2)s1 (configuration not stated)	-	56	.
CC(O)CN1CCN(CC(=O)N(C)Cc2cccc(F)c2)CC1C (configuration not stated)	-	-	.
Nc1c(S(=O)(=O)O)cc2c3c(cccc13)C(=O)N(CCO)C2=O	93	-	-
Nc1c2ccccc2nc2ccccc12 (tested in a mixture with another compound)	-	54.5	.
O=C(c1ccc(N2C(=O)CCC2=O)cc1)N(Cc1ccccn1)c1nc2ccccc2s1	-	-	-
Cc1ccc(N2C(=O)NC(=O)/C(=C\c3cccs3)C2=O)cc1	65	-	-
O=C1/C(=C/c2ccc(-c3ccc(Br)cc3)o2)C=C(c2ccccc2)N1c1ccc(Cl)cc1Cl	-	-	-
Clc1ccc2c(-n3ccnc3)ccnc2c1	-	56.9	.
O=C1CCCCCN1CP(=O)(O)CN1CCCCC1	.	-	-
COc1cc(/C=C2\C(=O)N(c3ccc(Cl)c(C(=O)O)c3)N=C2C)cc([N+](=O)[O-])c1O	-	-	-
O=C1N=c2ccccc2=C1c1sc(=S)n(-c2ccccc2)c1O	-	-	-
C=CCOc1c(OC)ccc2c1CN(C(C)C)C(=O)CCN2CC(O)CCC (configuration not stated)	-	-	-
CC(C)N1CCc2c(sc(NC(=O)C3CC3)c2-c2nc3ccccc3s2)C1	166.0	45.2	-
CC(c1ccc(F)cc1)N(C)C(=O)c1ccn2nnnc2c1 (configuration not stated)	-	-	-
COc1ccc(C)cc1NC(C)C(=O)N1CCCCCC1 (configuration not stated)	-	-	-
COC(=O)n1c(=S)oc2cc(Cl)ccc21	-	-	40
C=CCNc1ccc2c3c(cccc13)C(=O)N(c1ccccc1)C2=O	99	-	-
CN(C)S(=O)(=O)c1ccc(C(=O)Nc2ccc3c(c2)C(=O)c2ccccc2C3=O)cc1	-	-	104.5
O=C(O)c1cccnc1C(=O)O	-	53.5!	-
SMILES	NPYLR7 agonist	hcGAS lum	mcGAS lum
CCOC(=O)c1nn(-c2ccccc2C)c(=O)cc1NCc1ccccc1	-	-	.
N#Cc1c(C(F)(F)F)cc(=O)n2c1[nH]c1ccccc12	-	46	.
COc1ccc(C2C(C(N)=O)=C(C)Nc3ncnn32)cc1 (configuration not stated)	-	-	-
COc1ccccc1N=c1oc2cc(O)ccc2cc1-c1nc2ccccc2[nH]1	81	-	-
COc1ccccc1C(=O)OCCN(C1=NS(=O)(=O)c2ccccc21)c1ccccc1Cl	-	-	-
CC(=O)N1CCN(c2ccc(S(=O)(=O)N3CCN(C)CC3)cn2)CC1	-	-	.
O=C(C1CCCC1)N1CCC(NCc2cccc3c2OCCCO3)C1 (configuration not stated)	-	-	-
Cc1csc2nc(O)c(C(=O)NC(C)CCc3ccccc3)c(=O)n12 (configuration not stated)	-	-	-
O=C(CN1C(=O)CSc2ccccc21)Nc1ccc(N2CCCC2=O)cc1	-	-	.
O=C(O)CCCN1C(=O)/C(=C\c2ccc(O)cc2)SC1=S	-	-	-
CCC(C)n1cc(/C=C2/C(=O)NC(=O)N(c3ccc4c(c3)OCO4)C2=O)c2ccccc21 (configuration not stated)	52	-	.
CC(C(=O)O)N1C(=O)/C(=C/c2ccc([N+](=O)[O-])cc2)SC1=S (configuration not stated)	-	-	-
CC(C)C(C(=O)O)N1C(=O)/C(=C/c2ccc(O)cc2)SC1=S (configuration not stated)	68	-	-
COc1cccc2c1C(=O)c1c(O)c3c(c(O)c1C2=O)C[C@@](O)(C(=O)CO)C[C@@H]3OC1C[C@H](N)[C@H](O)[C@H](C)O1 (some centres not stated)	.	57	.
Cc1ccccc1-n1nc(C)c(CNC(=O)CSc2ccc(C(F)(F)F)cn2)c1C	-	-	.
Cc1nc(-c2ccsc2)sc1C(=O)NCc1ccccc1	-	-	-
Cc1cccc(OCc2nc(CN(CCN(C)C)C(=O)c3ccccc3F)cs2)c1C	-	-	-
COc1ccc2nc(/C=C/C(=O)c3ccc(O)cc3)ccc2c1	-	-	75.7
COc1cc(/C=C2\SC(=S)N(C(CC(=O)O)C(=O)O)C2=O)ccc1O (configuration not stated)	68	-	-
COC(=O)n1c(=O)oc2cc(S(=O)(=O)N3CCOCC3)ccc21	-	-	.
CCN(CC)CCNc1ccc(CO)c2sc3ccccc3c(=O)c12	-	54!	.
O=C1c2cccc3c(NCCO)ccc(c23)C(=O)N1CCO	107	-	-
O=C(O)c1cc(Br)c2ccccc2c1O	-	-	68
O=C(Cc1c[nH]c2ccccc12)NN1C(=O)c2ccccc2C1=O	-	-	-
O=[N+]([O-])c1cc(S(=O)(=O)C(F)(F)F)ccc1Sc1nnnn1-c1ccccc1	-	-	-
SMILES	NPYLR7 agonist	hcGAS lum	mcGAS lum
COc1ccc(OCc2cc(C(=O)N3CC=CC3)n[nH]2)c(Cl)c1	-	-	.
CCCN(Cc1ccc(SC)cc1)C(=O)c1cc(C)[nH]n1	-	-	.
CCCc1nn2c(N)c(C=C3C=C(Cl)C(=O)C(Cl)=C3)c(=O)nc2s1	51.3	-	52.5
COC(=O)C1C(Cc2ccccc2)N1C(=O)OC(C)(C)C (configuration not stated)	-	-	.
Cc1cccc(NC2CCN(C(=O)c3ccc(C)[nH]c3=O)CC2)c1	-	-	-
N#CC(C#N)=C1C=C2C=C(N3CCCCC3)CCC2CC1 (configuration not stated)	116	-	-
COc1ccc(Nc2nnc(-c3cc4c(ccc5ccccc54)oc3=O)s2)c(OC)c1	-	-	-
COc1ccc(-c2cccc(-c3ccc(NC(=O)c4oc5ccccc5c4C)cc3)n2)cc1	42.7	-	-
COc1cccc(-n2nnc3c(N4CCN(C(=O)c5ccc(Br)o5)CC4)ncnc32)c1	-	-	-
CCOc1cc(C2Nc3ccccc3N=C3CC(c4ccccc4)CC(=O)C32)cc(Cl)c1O (configuration not stated)	-	-	-
OC(c1cccs1)c1nnc(Nc2ccc(Oc3ccccc3)cc2)s1 (configuration not stated)	-	-	-
C=CCN1C(=O)C(=Cc2ccncc2)SC1=S	-	-	.
CC(C)N1CCc2c(sc(NC(=O)c3ccc([N+](=O)[O-])o3)c2-c2nc3ccccc3s2)C1	-	-	-
N[C@@H](Cc1cc(-c2ccc(Cl)cc2Cl)cc(CP(=O)(O)O)c1O)C(=O)O	-	53.4	.
CC(C)CCN(Cc1c(-c2ccccc2F)noc1N1CCOCC1)CC(O)COc1ccccc1 (configuration not stated)	-	-	-
CCCc1[nH]n(-c2ccc(Cl)cc2)c(=O)c1/C=C1\NC(=O)N(Cc2cccc(C)c2)C1=O	-	-	-
CCSCCN1CCC2(CC1)Nc1ccccc1C(=O)N2CC(C)C	-	-	.
Cc1c(Cc2ccccc2)c(=O)n2c([nH]c3ccccc32)c1C#N	-	-	.
CC(C)(C)/[N+]([O-])=C/c1ccc(S(=O)(=O)O)cc1S(=O)(=O)O	-	-	.

Screens: PubChem BioAssay, Fisher Drug Discovery Resource Center
